# Reference: PubChem BioAssay (NCATS)
# Inconclusive results are not listed. The source made the active and inactive calls. Unless noted, calls come from the whole dose curve; as a rule, active = well fitted curve in either direction with a large enough effect (not every such curve was filed as active); inconclusive = small, poorly fitted or top-dose-only effect, or another doubt; inactive = flat fitted curve, though single readings scatter.
# Legend:
# [1] = biological target: Lysosomal acid glucosylceramidase (Homo sapiens) (UniProt P04062); assay: Glucocerebrosidase-p2 (AID 348; in the data active = potency below about 10 µM; note: potency is the fitted concentration of half-maximal effect); conditions: purified GBA, blue fluorogenic substrate, 40 min
# Method in brief: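 Compounds titrated from 0.6 nM upwards against 0.2 nM enzyme in pH 5.9 citric acid/KH2PO4, taurocholate, tween-20; blue fluorogenic substrate 80 uM, 40 min room temperature, stopped and read Ex 365/Em 440 for AC50.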
# [2] = AP1 Signaling Pathway (AID 357); conditions: ME-180 AP-1-bla reporter, EGF-induced, beta-lactamase ratio, 5 h; at 7.69 µM (top of the series) unless noted;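 note: ME-180 reporter cells stimulated with EGF at its EC50 level; % is set by controls: 0 for no effect and ±100 for the full control effect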
# Method in brief: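 Modulation of EGF-driven AP-1 transcription was assessed with a beta-lactamase reporter in ME-180 cells. Compound and EC50 EGF were co-incubated 5 hours at 37 °C before 2.5-hour CCF4 loading at room temperature and dual-emission reading.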
# [3] = biological target: Cytochrome P450 1A2 (Homo sapiens) (UniProt P05177); assay: p450-cyp1a2 (AID 410; calls by dose curve; note: potency is the fitted concentration of half-maximal effect;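 for activity change, negative = inhibition: -100% = full effect of reference inhibitor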); conditions: recombinant CYP1A2, luciferin-ME demethylation, luminescence; series mostly up to 57 µM
# Method in brief: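 Inhibition was calculated relative to 57 uM furafylline (full inhibition). The reaction used human CYP1A2 at 20nM with Luciferin-ME at its Km, 100uM, driven by an NADPH-regenerating system for 60 min at room temperature.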
# [4] = NFAT Signaling Pathway (AID 444); conditions: Jurkat NFAT-bla M1, carbachol, beta-lactamase ratio, 5 h; at 7.69 µM (top of the series) unless noted;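 note: carbachol stimulus at about its EC50 of 1 µM final; % is set by controls: 0 for no effect and ±100 for the full control effect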
# Method in brief: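 Jurkat cells carrying an NFAT-driven β-lactamase reporter and co-transfected muscarinic M1 receptor were treated with compound plus carbachol (1 uM final, an EC50 level) for 5 h at 37 °C. CCF4 loading followed for 1 h at RT; 460/530 nm ratio gave %activity.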
# [5] = Stat Signaling Pathway (AID 446); conditions: ME-180 SIE beta-lactamase reporter, IL-6 stimulated, 5 h; at 7.69 µM (top of the series) unless noted;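 note: ME-180 cervical cancer cells given 40 pM IL-6 alongside compound; SIE-controlled beta-lactamase reporter measured as 460/530 nm FRET emission ratio; % is set by controls: 0 for no effect and ±100 for the full control effect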
# Method in brief: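 IL-6/STAT signaling read in ME-180 cells via an SIE beta-lactamase reporter. Stimulus was 40 pM IL-6 (its AC50) for 5 hrs, so both activation and inhibition register.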
# [6] = biological target: Glucocorticoid receptor (Homo sapiens) (UniProt P04150); assay: GR-EFC Redistribution (AID 451; calls by dose curve; note: potency is the fitted concentration of half-maximal effect); conditions: CHO-K1 GR-EFC translocation, beta-gal luminescence, 2 h
# Method in brief: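 CHO-K1 cells stably expressing nuclear-localized β-gal enzyme acceptor and GR fused C-terminally to the enzyme donor fragment; ligand-driven nuclear translocation restores β-gal by complementation. Compounds titrated up to 46 uM final, 2 h at 37 °C; luminescence read.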
# [7] = biological target: Mitogen-activated protein kinase 10 (Mus musculus) (UniProt Q61831); assay: JNK3 AlphaScreen Assay (AID 530); conditions: JNK3 lysate, c-Jun phosphorylation; series mostly up to 57.1 µM;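 note: kinase came from lysate of stimulated human HepG2 cells; signal reports phosphorylation of biotinylated GST-cJun 1-79 at Ser73 with 10 µM ATP; % is set by controls: 0 for no effect and ±100 for the full control effect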
# Method in brief: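 JNK3 came from HepG2 lysates pre-activated with IL-1beta and TNF-alpha and phosphorylated biotinylated GST-cJun (1-79) at 10 uM ATP, pH 7.6, room temperature. Compounds were titrated. AlphaScreen signal used anti-phospho-cJun (Ser73) antibody.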
# [8] = biological target: 3',5'-cyclic-AMP phosphodiesterase 4B (Homo sapiens) (UniProt Q07343); assay: qHTS Assay for Inhibitors of PDE-IV (AID 607; active = well fitted activation curve with a large enough effect in the main read-out, with a control signal flat, not every such curve was filed as active; note: % of control where 0% means no effect); conditions: HEK293 ACTOne CNG channel cells, membrane potential fluorescence; series mostly up to 22.9 µM
# Method in brief: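 Live HEK293 cells with a modified cyclic nucleotide-gated (CNG) channel report intracellular cAMP via membrane-potential dye fluorescence (ex 535/em 590 nm). Endogenous PDE-IV was targeted. Compounds were tested at up to 22.9 uM final; RO 20-1724 100 uM served as control.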
# [9] = qHTS Assay for Lipid Storage Modulators (AID 1519; calls by dose curve); conditions: Drosophila S3 cells, BODIPY lipid droplet/cell ratio, laser cytometry, cells loaded with oleic acid; for activity change, negative = inhibition: at 57.5 µM (top of the series)
# Method in brief: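 Cells seeded at 5,000 per well were treated with compounds over a concentration series and loaded with oleic acid (400 uM, as added). Lipid droplet fluorescence (488 nm excitation, 500-530 nm channel) was read by laser-scanning cytometry and normalized to 20 uM Triacsin C.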
# [10] = Primary qHTS for small molecule stabilizers of the endoplasmic reticulum resident proteome: Secreted ER Calcium Modulated Protein (SERCaMP) assay (AID 1508630; active = well fitted curve in the direction sought with a large enough effect; an effect the other way counts as inactive or inconclusive; note: % is set by controls: 0 for no effect and ±100 for the full control effect); conditions: SH-SY5Y GLuc-SERCaMP (Gaussia luciferase released on ER calcium loss) secretion, thapsigargin, luminescence; series mostly up to 38.4 µM
# Method in brief: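 GLuc-SERCaMP-expressing SH-SY5Y cells, pretreated 16 h with compound, are challenged with thapsigargin to empty ER calcium stores; after 4 h, coelenterazine is added directly to the medium and luminescence is imaged.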
# [11] = biological target: Cytochrome P450 2C9 (Homo sapiens) (UniProt P11712); assay: qHTS Assay for Inhibitors and Substrates of Cytochrome P450 2C9 (AID 883; active = well fitted curve in the direction sought with a large enough effect; an effect the other way counts as inactive or inconclusive; note: nearly all actives have a fitted effect of over 60% in size; note: potency is the fitted concentration of half-maximal effect); conditions: recombinant CYP2C9, luciferin-H luminescence, 60 min; series mostly up to 57.1 µM
# Method in brief: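 Human CYP2C9 (10nM) hydroxylated Luciferin-H (100uM, at its KM) to luciferin in 25mM KPO4. Compound was preincubated 10 min at 37C, then NADPH regeneration started a 60 min reaction at 37C. Luminescence was read after detection reagent, normalized to 57uM sulphaphenazole.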
# [12] = biological target: Cytochrome P450 3A4 (Homo sapiens) (UniProt P08684); assay: qHTS Assay for Inhibitors and Substrates of Cytochrome P450 3A4 (AID 884; active = well fitted curve in the direction sought with a large enough effect; an effect the other way counts as inactive or inconclusive; note: nearly all actives have a fitted effect of over 50% in size; note: potency is the fitted concentration of half-maximal effect); conditions: recombinant CYP3A4, Luciferin-PPXE luminescence; series mostly up to 57.1 µM
# Method in brief: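 20 nM human CYP3A4 with 25 uM Luciferin-PPXE (at KM) in 200 mM KPO4, preincubated 10 min with compound; NADPH regeneration started a 60 min RT reaction. Luciferin detected by luminescence, normalized to 57 uM ketoconazole as full inhibition.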
# [13] = biological target: Cytochrome P450 3A4 (Homo sapiens) (UniProt P08684); assay: qHTS Assay for Activators of Cytochrome P450 3A4 (AID 885; active = well fitted curve in the direction sought with a large enough effect; an effect the other way counts as inactive or inconclusive; note: nearly all actives have a fitted effect of over 65% in size; note: potency is the fitted concentration of half-maximal effect); conditions: recombinant CYP3A4, Luciferin-PPXE luminescence, 60 min; series mostly up to 57.1 µM
# Method in brief: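 Quantitative HTS format: compounds preincubated with 20nM human CYP3A4 and Luciferin-PPXE substrate at KM, reaction started by NADPH regeneration, stopped after 60 min, luciferase luminescence read 20 min later.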
# [14] = biological target: Cytochrome P450 2C19 (Homo sapiens) (UniProt P33261); assay: qHTS Assay for Inhibitors and Substrates of Cytochrome P450 2C19 (AID 899; active = well fitted curve in the direction sought with a large enough effect; an effect the other way counts as inactive or inconclusive; note: potency is the fitted concentration of half-maximal effect; nearly all actives have a fitted effect of over 60% in size); conditions: recombinant CYP2C19, luciferin-H EGE luminescence; series mostly up to 57.1 µM
# Method in brief: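 Human CYP2C19 (5nM) with Luciferin-H EGE at 10uM (its KM) in 50mM KPO4 was preincubated with compound for 10 min at 37C. NADPH regeneration started a 60 min 37C reaction. Luciferin was read by luminescence, normalized to 57uM ketoconazole.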
# [15] = qHTS Assay for Identification of Small Molecule Agonists for Hypoxia Response Element Signaling Pathway (AID 914; active = well fitted activation curve with a large enough effect in the signal ratio, with a control signal flat, not every such curve was filed as active; the % refers to the signal ratio; note: % of control where 0% means no effect); conditions: ME-180 (cervical carcinoma) HRE-bla reporter, beta-lactamase ratio, CoCl2, 17 h; activation: stronger effect = higher value
# Method in brief: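 AC50 values come from titration-series %Activity, taken as the 460/530nm ratio of CCF4 fluorescence (excitation 405nm). CellSensor HRE-bla ME-180 cells were treated 17 hours at 37 C with compound plus an EC50 level of CoCl2.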
# [16] = measured here: cell count channel max response
# [17] = measured here: lipid channel max response
# Cytochrome P450 1A2 (Homo sapiens), sequence (P05177 whole entry, looked up): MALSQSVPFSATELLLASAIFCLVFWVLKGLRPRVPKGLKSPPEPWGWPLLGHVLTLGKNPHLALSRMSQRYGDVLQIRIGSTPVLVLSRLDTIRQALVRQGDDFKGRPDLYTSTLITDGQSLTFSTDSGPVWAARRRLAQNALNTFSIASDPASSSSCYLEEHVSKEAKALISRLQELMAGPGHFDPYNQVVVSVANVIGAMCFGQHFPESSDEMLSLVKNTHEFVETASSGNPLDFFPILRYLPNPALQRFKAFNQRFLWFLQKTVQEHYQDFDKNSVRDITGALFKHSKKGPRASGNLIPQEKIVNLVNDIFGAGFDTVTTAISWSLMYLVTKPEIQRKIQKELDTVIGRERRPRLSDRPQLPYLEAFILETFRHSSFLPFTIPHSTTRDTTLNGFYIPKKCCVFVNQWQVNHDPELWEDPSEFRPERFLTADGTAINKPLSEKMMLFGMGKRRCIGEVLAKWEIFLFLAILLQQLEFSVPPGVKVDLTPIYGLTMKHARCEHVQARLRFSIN
# 3',5'-cyclic-AMP phosphodiesterase 4B (Homo sapiens), sequence (Q07343 whole entry, looked up): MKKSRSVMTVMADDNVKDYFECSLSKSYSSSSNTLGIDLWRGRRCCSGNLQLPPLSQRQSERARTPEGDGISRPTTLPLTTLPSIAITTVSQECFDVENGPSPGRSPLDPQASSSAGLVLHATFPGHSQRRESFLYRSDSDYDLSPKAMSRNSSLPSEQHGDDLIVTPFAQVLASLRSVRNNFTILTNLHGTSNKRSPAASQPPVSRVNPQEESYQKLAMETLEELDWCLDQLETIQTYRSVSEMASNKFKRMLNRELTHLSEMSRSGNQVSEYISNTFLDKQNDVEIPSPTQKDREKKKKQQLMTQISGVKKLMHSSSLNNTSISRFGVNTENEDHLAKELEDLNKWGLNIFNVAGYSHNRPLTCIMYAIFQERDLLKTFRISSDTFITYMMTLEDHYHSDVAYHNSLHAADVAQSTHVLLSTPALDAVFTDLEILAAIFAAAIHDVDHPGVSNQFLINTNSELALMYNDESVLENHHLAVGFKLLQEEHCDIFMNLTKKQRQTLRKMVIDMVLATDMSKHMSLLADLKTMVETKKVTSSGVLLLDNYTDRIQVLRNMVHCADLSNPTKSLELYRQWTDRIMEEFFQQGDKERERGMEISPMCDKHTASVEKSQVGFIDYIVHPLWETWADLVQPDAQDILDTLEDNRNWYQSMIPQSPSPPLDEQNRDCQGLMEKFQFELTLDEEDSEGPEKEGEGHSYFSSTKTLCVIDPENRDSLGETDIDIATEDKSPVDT
# Cytochrome P450 2C9 (Homo sapiens), sequence (P11712 whole entry, looked up): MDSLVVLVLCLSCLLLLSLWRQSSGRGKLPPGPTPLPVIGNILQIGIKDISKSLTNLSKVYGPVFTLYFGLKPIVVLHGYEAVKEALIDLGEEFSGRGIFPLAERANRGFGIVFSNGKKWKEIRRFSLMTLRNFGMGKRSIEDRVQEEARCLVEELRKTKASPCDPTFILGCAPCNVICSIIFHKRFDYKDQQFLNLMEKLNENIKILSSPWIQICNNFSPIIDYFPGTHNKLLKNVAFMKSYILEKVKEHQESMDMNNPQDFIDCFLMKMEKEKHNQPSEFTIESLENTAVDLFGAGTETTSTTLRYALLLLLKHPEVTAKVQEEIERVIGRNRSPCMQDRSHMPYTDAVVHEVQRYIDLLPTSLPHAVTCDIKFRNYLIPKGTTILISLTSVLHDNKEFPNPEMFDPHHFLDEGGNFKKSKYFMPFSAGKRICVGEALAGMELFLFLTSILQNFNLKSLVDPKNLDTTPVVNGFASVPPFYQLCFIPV
# Glucocorticoid receptor (Homo sapiens), sequence (P04150 whole entry, looked up, the tested form may be a part): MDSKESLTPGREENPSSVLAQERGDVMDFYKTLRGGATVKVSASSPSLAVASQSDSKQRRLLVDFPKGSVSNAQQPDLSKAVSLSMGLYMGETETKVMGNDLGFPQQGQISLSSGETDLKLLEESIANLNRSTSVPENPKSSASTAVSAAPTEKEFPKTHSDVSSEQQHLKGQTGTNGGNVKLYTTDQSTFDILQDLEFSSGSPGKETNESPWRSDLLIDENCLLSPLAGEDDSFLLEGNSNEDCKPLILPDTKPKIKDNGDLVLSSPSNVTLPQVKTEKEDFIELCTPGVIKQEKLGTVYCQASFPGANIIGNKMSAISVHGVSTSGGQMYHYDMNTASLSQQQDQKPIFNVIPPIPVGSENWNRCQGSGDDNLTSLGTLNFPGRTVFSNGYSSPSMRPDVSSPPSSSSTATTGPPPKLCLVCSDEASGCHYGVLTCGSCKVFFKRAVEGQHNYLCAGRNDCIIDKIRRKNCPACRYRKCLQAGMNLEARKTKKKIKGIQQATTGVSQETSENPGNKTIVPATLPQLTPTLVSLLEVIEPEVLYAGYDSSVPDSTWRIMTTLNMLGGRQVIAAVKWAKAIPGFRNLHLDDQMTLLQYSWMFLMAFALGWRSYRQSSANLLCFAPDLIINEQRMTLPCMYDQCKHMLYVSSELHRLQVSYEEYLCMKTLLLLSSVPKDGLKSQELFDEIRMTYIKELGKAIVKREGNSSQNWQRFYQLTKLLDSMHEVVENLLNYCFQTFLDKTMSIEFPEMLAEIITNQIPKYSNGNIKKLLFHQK
# Cytochrome P450 3A4 (Homo sapiens), sequence (P08684 whole entry, looked up): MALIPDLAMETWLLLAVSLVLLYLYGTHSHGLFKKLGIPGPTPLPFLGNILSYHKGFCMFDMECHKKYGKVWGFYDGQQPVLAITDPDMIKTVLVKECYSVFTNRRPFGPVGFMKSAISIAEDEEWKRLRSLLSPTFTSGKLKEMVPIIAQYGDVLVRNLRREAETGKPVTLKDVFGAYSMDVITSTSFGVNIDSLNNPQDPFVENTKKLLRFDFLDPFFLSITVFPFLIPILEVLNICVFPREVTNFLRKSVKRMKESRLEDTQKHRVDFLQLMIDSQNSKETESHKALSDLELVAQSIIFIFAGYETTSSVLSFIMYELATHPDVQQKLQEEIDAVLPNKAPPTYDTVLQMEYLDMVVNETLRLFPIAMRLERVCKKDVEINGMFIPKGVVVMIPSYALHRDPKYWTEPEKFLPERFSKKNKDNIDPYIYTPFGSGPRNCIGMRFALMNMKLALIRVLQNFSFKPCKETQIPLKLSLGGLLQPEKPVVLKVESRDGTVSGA
# Lysosomal acid glucosylceramidase (Homo sapiens), sequence (P04062 whole entry, looked up): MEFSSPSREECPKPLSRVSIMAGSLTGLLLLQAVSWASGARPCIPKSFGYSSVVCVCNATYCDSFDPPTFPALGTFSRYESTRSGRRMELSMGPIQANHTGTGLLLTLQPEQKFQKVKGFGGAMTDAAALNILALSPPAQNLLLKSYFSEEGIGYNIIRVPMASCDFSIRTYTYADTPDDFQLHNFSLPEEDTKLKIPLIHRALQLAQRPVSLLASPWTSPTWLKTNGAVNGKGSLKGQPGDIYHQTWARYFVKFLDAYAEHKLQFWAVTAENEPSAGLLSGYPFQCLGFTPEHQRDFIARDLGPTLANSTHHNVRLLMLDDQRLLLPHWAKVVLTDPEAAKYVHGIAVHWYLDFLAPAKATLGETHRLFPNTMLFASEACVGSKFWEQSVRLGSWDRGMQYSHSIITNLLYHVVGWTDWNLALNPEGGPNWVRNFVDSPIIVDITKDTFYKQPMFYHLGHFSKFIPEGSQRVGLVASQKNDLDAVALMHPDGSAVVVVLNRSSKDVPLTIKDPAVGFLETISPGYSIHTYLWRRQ
# Cytochrome P450 2C19 (Homo sapiens), sequence (P33261 whole entry, looked up): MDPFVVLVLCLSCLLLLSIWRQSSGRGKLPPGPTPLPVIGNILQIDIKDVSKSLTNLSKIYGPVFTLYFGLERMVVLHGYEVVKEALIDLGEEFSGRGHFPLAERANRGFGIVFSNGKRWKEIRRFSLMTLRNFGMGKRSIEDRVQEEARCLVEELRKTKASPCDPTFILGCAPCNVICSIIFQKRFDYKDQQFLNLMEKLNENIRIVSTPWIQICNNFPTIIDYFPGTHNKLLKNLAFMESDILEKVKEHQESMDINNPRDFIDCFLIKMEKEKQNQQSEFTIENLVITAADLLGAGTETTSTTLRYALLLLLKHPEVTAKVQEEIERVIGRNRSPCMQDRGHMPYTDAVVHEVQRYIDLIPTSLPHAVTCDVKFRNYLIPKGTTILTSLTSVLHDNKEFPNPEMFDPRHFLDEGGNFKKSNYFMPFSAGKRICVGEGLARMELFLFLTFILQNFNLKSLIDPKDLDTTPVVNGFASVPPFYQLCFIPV
Compound,Potency [1],"activity change, negative = inhibition [2]",Potency [3],"activity change, negative = inhibition [4]","activity, negative = inhibition [5]",Potency [6],outcome [7],Potency [8],"activity change, negative = inhibition [9]","max response [9, 16] [%]","max response [9, 17] [%]",Potency [10],Potency [11],Potency [12],Potency [13],Potency [14],activation [15]
COC(=O)N1CCC[C@@]2(CCN(C(=O)Nc3cccc(C#N)c3)C2)C1,> 11.4 µM (inactive),-12.4% (inactive),inactive,19.3% (inactive),6.31% (inactive),> 46 µM (inactive),inactive,inactive,6.94% (inactive),4.39,15.8,inactive,–,–,–,–,–
CS(=O)(=O)N1CCC2(CCN(c3ccccc3)CC2)CC1,> 11.4 µM (inactive),0.201% (inactive),inactive,-7.56% (inactive),-0.282% (inactive),> 46 µM (inactive),inactive,inactive,5.49% (inactive),20.7,29.9,inactive,inactive,–,–,–,–
O=C(c1cccc(F)c1)N1CCC2(CC1)CCN(c1cccc(-c3ccccc3)c1)CC2,> 11.4 µM (inactive),-4.91% (inactive),20 µM (active),4.3% (inactive),-10.4% (inactive),> 46 µM (inactive),inactive,inactive,-5.71% (inactive),-11.6,-13.5,inactive,–,inactive,5.01 µM (active),–,–
O=C(c1csnn1)N1CCC2(CCCN(c3ccccc3)C2)CC1,> 11.4 µM (inactive),-2.99% (inactive),inactive,1.2% (inactive),-8.69% (inactive),> 46 µM (inactive),inactive,inactive,-0.699% (inactive),7.99,11.5,inactive,7.94 µM (active),–,inactive,–,–
CC(C)NC(=O)N1CC2(CCN(S(=O)(=O)c3ccccc3)CC2)C1,> 11.4 µM (inactive),-9.04% (inactive),inactive,21.2% (inactive),-0.15% (inactive),> 46 µM (inactive),inactive,inactive,-7.9% (inactive),3.88,-2.51,inactive,–,–,–,–,–
COCC(=O)N1CCC[C@@]2(CCN(c3ncccn3)C2)C1,> 11.4 µM (inactive),-8.65% (inactive),inactive,-4.08% (inactive),-2.01% (inactive),> 46 µM (inactive),inactive,inactive,-2.11% (inactive),19.1,20.3,inactive,–,–,–,–,–
CN1CCCC2(CCN(C(=O)c3cccn3C)CC2)C1,> 11.4 µM (inactive),-4.17% (inactive),inactive,-4.14% (inactive),7.29% (inactive),> 46 µM (inactive),inactive,inactive,1.86% (inactive),11.8,16.9,inactive,–,–,–,–,–
COC(=O)N1CCC2(CCN(Cc3nccs3)CC2)CC1,> 11.4 µM (inactive),-10.7% (inactive),inactive,-25.8% (inactive),0.339% (inactive),> 46 µM (inactive),inactive,inactive,2.86% (inactive),6.91,13.2,inactive,–,inactive,–,–,–
COc1ccccc1CN1CCCC2(CCNCC2)C1,> 11.4 µM (inactive),-7.6% (inactive),inactive,-29.2% (inactive),2.38% (inactive),> 46 µM (inactive),inactive,inactive,6.8% (inactive),4.5,14.4,inactive,–,–,–,–,–
Cc1noc(C)c1C(=O)N1CCC2(CCN(C(=O)NC(C)C)CC2)CC1,> 11.4 µM (inactive),-3.73% (inactive),5.01 µM (active),5.4% (inactive),3.31% (inactive),> 46 µM (inactive),inactive,inactive,4.44% (inactive),4.63,11.9,inactive,–,–,–,–,–
COc1ccccc1CN1CC[C@@]2(CCCN(C(=O)c3c(C)noc3C)C2)C1,> 11.4 µM (inactive),-0.263% (inactive),inactive,-13.2% (inactive),-3.34% (inactive),> 46 µM (inactive),inactive,inactive,6.24% (inactive),6.8,12.8,inactive,inactive,1.58 µM (active),inactive,–,–
CS(=O)(=O)N1CCC2(CCCN(c3ccncc3)C2)CC1,> 11.4 µM (inactive),10.1% (inactive),inactive,-14.2% (inactive),-2.99% (inactive),> 46 µM (inactive),inactive,inactive,4.5% (inactive),17.1,26.8,inactive,0.0794 µM (active),–,–,1.26 µM (active),20.8% (inactive)
O=C(Nc1cccc(F)c1)N1CC2(CCN(C(=O)c3csnn3)CC2)C1,> 11.4 µM (inactive),-24.7% (inactive),inactive,16.8% (inactive),-8.23% (inactive),> 46 µM (inactive),inactive,inactive,5.27% (inactive),2.11,8.72,inactive,–,–,–,–,–
